Laboratory results taken from article PMC4336329 (PLoS ONE, 2015).
Screen size: about 310,000 compounds; about 14,000 (4.5%) showed an effect of 50% or more. The effect is printed as a negative number. For the sample, strong results were picked, then their nearest neighbours and some compounds at random.

target: human ether-à-go-go-related gene (hERG) potassium channel (human, UniProt Q12809); assay: primary screen, population patch clamp on CHO cells stably expressing hERG; higher = less effect of the substance
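Further: peak tail current of the secondary pulse compared with the same well before compound.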

Chain of human ether-à-go-go-related gene (hERG) potassium channel (Q12809 whole entry, looked up): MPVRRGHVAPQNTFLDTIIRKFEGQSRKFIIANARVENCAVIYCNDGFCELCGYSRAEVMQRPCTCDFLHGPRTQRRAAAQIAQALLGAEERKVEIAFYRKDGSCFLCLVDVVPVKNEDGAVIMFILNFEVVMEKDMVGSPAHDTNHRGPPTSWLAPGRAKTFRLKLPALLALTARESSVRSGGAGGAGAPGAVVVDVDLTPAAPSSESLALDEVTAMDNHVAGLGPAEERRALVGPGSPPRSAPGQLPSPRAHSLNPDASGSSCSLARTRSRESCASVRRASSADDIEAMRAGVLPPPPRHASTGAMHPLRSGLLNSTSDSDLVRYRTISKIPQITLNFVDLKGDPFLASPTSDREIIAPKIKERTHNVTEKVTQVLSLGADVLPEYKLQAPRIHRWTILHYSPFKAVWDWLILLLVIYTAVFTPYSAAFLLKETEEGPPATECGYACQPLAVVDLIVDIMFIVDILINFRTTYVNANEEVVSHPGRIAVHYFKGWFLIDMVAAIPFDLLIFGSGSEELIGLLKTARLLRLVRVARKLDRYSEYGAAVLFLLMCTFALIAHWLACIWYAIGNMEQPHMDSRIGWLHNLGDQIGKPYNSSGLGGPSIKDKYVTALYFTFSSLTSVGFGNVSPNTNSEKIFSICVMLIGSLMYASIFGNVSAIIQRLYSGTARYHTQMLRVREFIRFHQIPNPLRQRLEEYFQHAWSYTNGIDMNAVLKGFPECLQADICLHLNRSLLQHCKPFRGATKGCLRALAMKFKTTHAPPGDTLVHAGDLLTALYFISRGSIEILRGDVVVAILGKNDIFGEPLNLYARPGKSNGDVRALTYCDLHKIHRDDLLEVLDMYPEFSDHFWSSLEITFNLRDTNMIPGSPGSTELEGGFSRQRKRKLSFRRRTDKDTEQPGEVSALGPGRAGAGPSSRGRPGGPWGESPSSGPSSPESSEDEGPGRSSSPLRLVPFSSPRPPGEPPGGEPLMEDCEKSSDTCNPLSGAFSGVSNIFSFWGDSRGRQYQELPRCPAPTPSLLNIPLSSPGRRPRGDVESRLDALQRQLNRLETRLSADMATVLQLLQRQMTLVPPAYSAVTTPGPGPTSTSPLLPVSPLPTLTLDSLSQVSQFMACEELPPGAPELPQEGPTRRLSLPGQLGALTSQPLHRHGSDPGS

Structure (SMILES) | hERG current change (%, negative = inhibition) at 10uM
CCCCn1c(N)c(S(=O)(=O)c2ccc(C)cc2)c2nc3ccccc3nc21 | -0.298%
CC(C)(Oc1ccc(Cl)cc1)C(=O)NC1CCN(Cc2ccccc2)CC1 | -70.4%
COc1cc(C(=O)Nc2nc(-c3ccc(F)cc3)cs2)ccc1OCC(=O)N1CCOCC1 | -53.3%
CN1CCN(C=NC2=NN(c3cccc(C(F)(F)F)c3)CC2)CC1 | -23.9%
COc1ccc(/C=N/NC(=O)c2c(C)nc3ccc(Br)cn23)cc1OC | -0.597%
COCC1CCCN(Cc2cn(-c3ccccc3)nc2-c2ccc3c(c2)OCO3)C1 (stereo not shown) | -65.7%
CCCCCCNCC(=O)N1CCC(Cc2ccccc2)CC1 | -71.7%
COc1ccc(NS(=O)(=O)c2cccc(C(=O)NCC(c3ccc(OC)cc3)N3CCCC3)c2)cc1 (stereo not shown) | -46.7%
COc1ccc(OC)c(-c2nn(-c3ccccc3)cc2C(=O)NCC(c2cccs2)N2CCOCC2)c1 (stereo not shown) | -30.2%
CC(=O)c1cccc(NC(=O)CCS(=O)(=O)c2cc3c(cc2C)NC(=O)CO3)c1 | 1.62%
COc1cc(/C=C/C(=O)O)cc(OC)c1O | 2.08%
CCCNC(=S)NC1CC2CCCC(C1)N2CC(C)C.Cl (stereo not shown) | 13.1%
COC(=O)C(NC(=O)CSc1nc(N)cc(=O)[nH]1)c1ccccc1 (stereo not shown) | 18.3%
CCOc1cc(CNC2CCCC2)cc(Cl)c1OCc1ccccc1.Cl | -10.3%
CCS(=O)(=O)NC(C)C(c1cccs1)N1CCN(c2ccc(OC)cc2)CC1 (stereo not shown) | -7.31%
COc1ccc(C(=O)N2CCC(O)(c3ccc(F)cc3)CC2)cc1OC | -38.6%
CC(C)(Oc1ccc(Cl)cc1)C(=O)NC1CC1 | 1.41%
CCOC(=O)[C@H]1CCC[C@@H](NS(=O)(=O)c2ccc(NC(C)=O)cc2)C1 | 14.1%
COc1ccccc1CN(C)C(=O)c1ccc(S(=O)(=O)NCc2ccco2)cc1 | -14.9%
O=C(Nc1ccccc1C(=O)NCC1CCCO1)c1ccc(Cl)cc1 (stereo not shown) | -34.8%
O=C(Nc1ccccc1N1CCN(C(=O)c2ccc(Cl)cc2)CC1)c1cccnc1 | -73.2%

Structure (SMILES) | hERG current change (%, negative = inhibition) at 10uM
CSc1ccc(C(=O)C2CCCN(C(=O)c3ccc4c(c3)OCO4)C2)cc1 (stereo not shown) | -34%
COc1cc(C(C)=O)ccc1OCC(O)CN1CCN(c2c(C)cccc2C)CC1 (stereo not shown) | -60.3%
CC1CN(CC(O)COc2ccc(C#N)cc2)CCN1CC(O)COc1ccc(C#N)cc1 (stereo not shown) | -77.2%
Cc1cc(S(=O)(=O)N2CCCC(N(C)CCc3ccccn3)C2)c(C)s1 (stereo not shown) | -46.6%
CN1CCN(CC(=O)Nc2c(C(=O)C3CC3)oc3ccccc23)CC1 | -52.4%
C#CCNC(=O)C1=C[C@@H](c2ccccc2)C[C@@H](OCCCCO)O1 | -13.4%
O=C(c1ccc(Br)cc1)N1CCN(Cc2ccccc2)CC1 | -52.2%
CCCN(Cc1ccccc1)C(=S)Nc1ccc(OC(F)F)cc1 | -41%
COc1ccc(C(=O)C2CCCN(C(=O)CCc3ccccn3)C2)c(C)c1 (stereo not shown) | -14.7%
COc1cc(O)c(C(CCN2CCCC(C)C2)c2ccc3c(c2)OCO3)c(OC)c1 (stereo not shown) | -77.5%
COc1cccc(N=Nc2c(N)[nH]n3c(=O)c4c(nc23)CCCC4)c1 | 12.2%
CCSC(=O)NC12CC3CC(CC(C3)C1)C2 | 6.27%
NC(=O)c1cc([N+](=O)[O-])ccc1NCc1cnccn1 | -12.9%
O=C(Nc1cc(=O)[nH]c2ncnn12)c1ccccc1Cl | 1.15%
COc1cc(OC)cc(C(=O)N2CCN(Cc3ccccc3[N+](=O)[O-])CC2)c1.O=C(O)C(=O)O | -46.5%
CCc1ccc(-n2c(SCc3c(C)noc3C)nnc2-c2ccncc2)cc1 | -36.6%
Cc1ccccc1CSc1nnc(-c2cnccn2)n1C | 7.84%
COc1cccc(NC(=O)N(CCCN2CCOCC2)C(C)c2cc3cccc(OC)c3o2)c1 (stereo not shown) | -29.4%
CNS(=O)(=O)c1cccc(C(=O)NCC(c2cccs2)N(C)C)c1 (stereo not shown) | -5.25%
CCOc1ccc2c(c1)C(c1cccs1)=NNC(c1cccnc1)=N2 | -65.4%
Oc1ccc(-c2cccc(-c3ccc(O)cc3)n2)cc1 | 15.5%

Structure (SMILES) | hERG current change (%, negative = inhibition) at 10uM
O=C(c1cccc(F)c1)N1CCN(c2ccc([N+](=O)[O-])c(N3CCCCC3)c2)CC1 | -6.87%
Cc1ccc(C(=O)NC2CCN(S(=O)(=O)c3ccc(F)cc3)CC2)cc1 | 11.6%
CCn1c(SC(C)C)nnc1C1CCN(S(=O)(=O)c2ccc(OC)cc2)CC1 | -20.6%
C=CCNC(=O)c1cc(-c2cccnc2)nc2ccccc12 | -34.7%
CCc1ccc(NC(=O)Nc2cc(C(=O)O)ccc2N2CC3CC(C2)c2cccc(=O)n2C3)cc1 (stereo not shown) | 20.4%
Cc1ccc(C(=O)C(C)OC(=O)CN2C(=O)NC3(CCCC3)C2=O)cc1C (stereo not shown) | 9.76%
CC(C)Cc1ccc(C(C)C(N)=Nc2ccc(O)cc2)cc1.Cl (stereo not shown) | -80.2%
NC(=O)c1ccccc1NC(=O)CN1CCN(Cc2ccccc2)CC1 | -78.3%
COc1cc(C(=O)OCC(=O)Nc2ccc(SC(F)F)cc2)cc(OC)c1OC | -55.7%
Cc1cc([N+](=O)[O-])nn1CCCC(=O)N1CCN(c2ccccc2)CC1 | -21.4%
O=C(OCC#CCSc1nnc(-c2cccc3ccccc23)o1)c1ccco1 | -2.9%
Cc1ccc(C(=O)OCC(=O)Nc2ccc(C(N)=O)cc2)s1 | 10.1%
Oc1ccccc1N1CCN(CC(O)COCc2ccccc2Cl)CC1 (stereo not shown) | -42%
Cc1ccc(C)c(NC(=O)COC(=O)c2cccc3c2C(=O)c2ccccc2C3=O)c1 | -14.2%
Cc1cccc(C)c1OCC(O)CNS(=O)(=O)c1ccccc1C(=O)N1CCCCC1 (stereo not shown) | -10.9%
CCCCN(C)CCCNC(=O)c1cn(C)c2ccc(S(=O)(=O)N(C)C3CCCCC3)cc2c1=O | -75%
CN1Cc2cccc3c2C(Cc2ccccc2S3)C1.O=C(O)/C=C\C(=O)O (stereo not shown) | -36.6%
CCn1cc(C(=O)N2CCCC(C(=O)c3ccc4ccccc4c3)C2)cn1 (stereo not shown) | -18.1%
COc1cc(OC)c(C(=O)OCC(=O)c2cc(C)n(CC3CCCO3)c2C)cc1OC (stereo not shown) | 13.3%
